The campaign covered roughly 39,000 compounds. About 3,300 (8.5%) were called active. The sample as a whole holds a higher share of actives than the screen did.
Each compound was assayed on HepG2 (assay: cytotoxicity call (relative viability < 0.9)). Conditions: 10 µM.

Row | Structure (SMILES) | cytotoxicity call
1 | CC(=O)OC1CCC2(C)C(CCC3C4CC=C(C(C)=O)C4(C)CCC32)C1 (stereo not drawn) [3-beta-ACETOXYALLOPREG-16-EN-20-ONE ] | inactive
2 | CCN1[C@@H]2O[C@@H]3O[C@H]4[C@H](O[C@H]3O[C@@H]2N(CC)S1(=O)=O)N(CC)S(=O)(=O)N4CC | inactive
3 | C[C@@H]1CN([C@@H](C)CO)S(=O)(=O)c2ccc(C#Cc3ccncc3)cc2O[C@H]1CN(C)C(=O)C1CCOCC1 | active
4 | CN(C)C1CN(S(=O)(=O)CCC2CC2)C1 | inactive
5 | COc1ccc(NC(=O)Nc2ccc3c(c2)C(=O)N([C@@H](C)CO)C[C@H](C)[C@@H](CN(C)Cc2ccc(Cl)c(Cl)c2)OCCCC[C@@H](C)O3)cc1 | inactive
6 | C[C@@H]1CN([C@@H](C)CO)C(=O)c2cc(/C=C/c3ccccc3)cnc2O[C@@H]1CN(C)C(=O)CN1CCOCC1 | inactive
7 | C[C@H](CO)N1C[C@H](C)[C@@H](CN(C)Cc2ccc(Oc3ccccc3)cc2)Oc2ccc(NC(=O)Nc3cccc4ccccc34)cc2CC1=O | active
8 | O=C(O)CC(CC(=O)O)C(=O)O | inactive
9 | C[C@@H]1CCCCO[C@H](CN(C)Cc2ccc(C(F)(F)F)cc2)[C@H](C)CN([C@H](C)CO)C(=O)c2cc(NC(=O)c3ccncc3)ccc2O1 | inactive
10 | C[C@@H]1CN([C@H](C)CO)S(=O)(=O)c2ccc(C#Cc3ccccc3F)cc2O[C@@H]1CN(C)CC1CC1 | inactive
11 | C[C@H](CO)N1C[C@H](C)[C@@H](CN(C)S(=O)(=O)c2ccc(Cl)cc2)Oc2ccc(NC(=O)C3CC3)cc2C1=O | inactive
12 | C[C@@H]1CCCCO[C@@H](CN(C)Cc2ccc3c(c2)OCO3)[C@@H](C)CN([C@@H](C)CO)C(=O)c2cc(NS(=O)(=O)c3cccs3)ccc2O1 | inactive
13 | c1cc[n+](C[n+]2ccccc2)cc1 | inactive
14 | CC(C)CCCC(C)C1CCC2C3CCC4CC(O)CCC4(C)C3CCC12C (stereo not drawn) [5alpha-CHOLESTANOL ] | inactive
15 | COc1cccc(S(=O)(=O)N(C)C[C@@H]2Oc3cc(C4=CCCC4)ccc3S(=O)(=O)N([C@@H](C)CO)C[C@H]2C)c1 | inactive
16 | C[C@@H]1CCCCO[C@H](CN(C)Cc2ccccc2)[C@@H](C)CN([C@H](C)CO)C(=O)c2cc(NC(=O)NC3CCCCC3)ccc2O1 | inactive
17 | CS(=O)(=O)NCc1cnc2n1CCN(C[C@H]1CCOC1)CC2 | inactive
18 | C[C@@H]1CN([C@@H](C)CO)C(=O)CCCn2nncc2CO[C@H]1CN(C)C(=O)Nc1ccc(N2CCN(C)CC2)cc1 | inactive
19 | CC(=O)N[C@@H]1[C@@H](OCCOc2ccc(Cl)cc2C)O[C@H](CO)[C@H](O)[C@@H]1O | inactive
20 | C[C@@H]1CN([C@@H](C)CO)C(=O)c2cccc(NC(=O)Nc3ccc4c(c3)OCO4)c2O[C@H]1CN(C)S(=O)(=O)c1cn(C)cn1 | inactive
21 | C[C@H]1CN([C@@H](C)CO)C(=O)c2ccccc2-c2ccccc2CO[C@@H]1CN(C)C(=O)Nc1ccccc1C(F)(F)F | inactive

Row | Structure (SMILES) | cytotoxicity call
22 | C[C@@H]1CCCCO[C@@H](CN(C)Cc2ccc3c(c2)OCO3)[C@H](C)CN([C@H](C)CO)C(=O)c2cc(NC(=O)Nc3cccc4ccccc34)ccc2O1 | active
23 | O=C(C[C@@H]1C=C[C@H](NC(=O)C2CC2)[C@H](CO)O1)NCCCN1CCOCC1 | inactive
24 | O=C(C[C@@H]1CC[C@H]2[C@@H](COC[C@@H](O)CN2C(=O)Nc2ccc3c(c2)OCO3)O1)N1CCN(c2ccccc2)CC1 | inactive
25 | C[C@@H]1CN([C@H](C)CO)S(=O)(=O)c2ccc(C#CCN(C)C)cc2O[C@H]1CN(C)Cc1ccc(F)cc1 | active
26 | COc1ccc(CCNC(=O)[C@@]2(Sc3ccc(C)cc3)CC(=O)N(Cc3ccccc3C(F)(F)F)[C@@H]2c2ccc(CO)cc2)cc1 | inactive
27 | C[C@H](CO)N1C[C@H](C)[C@H](CN(C)Cc2ccccc2)Oc2ccc(NC(=O)CCCCCC(=O)Nc3ccccc3N)cc2CC1=O | inactive
28 | N#CC(=Cc1ccc(O)c(O)c1)C(N)=O | inactive
29 | C[C@@H]1CCCCO[C@@H](CN(C)Cc2ccccc2)[C@@H](C)CN([C@@H](C)CO)C(=O)c2cc(NC(=O)NC3CCCCC3)ccc2O1 | active
30 | C[C@H]1CN([C@@H](C)CO)C(=O)c2cccc(NC(=O)Nc3ccccc3)c2O[C@H]1CN(C)Cc1ccc(Oc2ccccc2)cc1 | inactive
31 | COC(=O)C[C@@H]1C(=O)NCCN1C(=O)NS(=O)(=O)c1ccc(C)cc1 | inactive
32 | Cc1c(N2CCCC2)cc2c(c1-n1cccc1)C(C)(C)CC2(C)C | inactive
33 | C[C@@H]1CN([C@@H](C)CO)C(=O)c2c(c3ccccc3n2C)-c2ccccc2CO[C@H]1CN(C)Cc1ccc(Cl)c(Cl)c1 | inactive
34 | COc1ccc2c3c(n(c2c1)C)[C@H](CO)N(C[C@]13CCN(CC1)C(=O)CC1CC1)C(=O)CN1CCOCC1 | inactive
35 | O=C(N[C@@H](c1ccccc1)c1ccc2ccccc2n1)C1CCN(C(=O)NC(c2ccccc2)c2ccccc2)CC1 | inactive
36 | O=C(OCC(O)CO)c1ccccc1Nc1ccnc2cc(Cl)ccc12 (stereo not drawn) | inactive
37 | Clc1ccc(CCC(Cn2ccnc2)Sc2c(Cl)cccc2Cl)cc1 (stereo not drawn) | inactive
38 | C[C@H]1CN([C@@H](C)CO)C(=O)c2cc(NC(=O)Nc3ccc(F)cc3)ccc2O[C@@H]1CN(C)S(=O)(=O)c1cn(C)cn1 | inactive
39 | C[C@H]1CCCCO[C@H](CN(C)Cc2ccc3c(c2)OCO3)[C@@H](C)CN([C@@H](C)CO)C(=O)c2cc(NC(=O)Nc3ccc(C(F)(F)F)cc3)ccc2O1 | active
40 | NC[C@@H]1CC(=O)N(c2ccccc2)C1 | active
41 | COC1CC(OC2C(C)OC(OC3C(C)=CCC4CC(CC5(C=CC(C)C(C6CCCCC6)O5)O4)OC(=O)C4C=C(C)C(O)C5OCC(=CC=CC3C)C45O)CC2OC)OC(C)C1O (stereo not drawn) | inactive
42 | COc1ccc(C#Cc2ccc([C@H]3[C@@H](CO)N4CCCCN(S(=O)(=O)c5cn(C)cn5)C[C@H]34)cc2)cc1 | inactive

Row | Structure (SMILES) | cytotoxicity call
43 | CS(=O)(=O)N1CCc2c(-c3cnc(N)nc3)nc(N3CCOCC3)nc21 | active
44 | CC(C)CCC[C@@H](C)[C@H]1CC[C@H]2[C@@H]3C[C@@H](O)[C@@]4(O)C[C@@H](O)CC[C@]4(C)[C@H]3CC[C@]12C [CHOLESTAN-3beta,5alpha,6beta-TRIOL ] | active
45 | Cc1noc(C)c1NC(=O)N(C)C[C@@H]1OCCCC[C@H](C)Oc2ccc(NC(=O)Nc3ccc4c(c3)OCO4)cc2C(=O)N([C@H](C)CO)C[C@@H]1C | inactive
46 | COc1ccc(CN(C)C[C@@H]2Oc3c(NC(=O)c4cnccn4)cccc3C(=O)N([C@@H](C)CO)C[C@H]2C)cc1 | inactive
47 | COc1ccc(C#Cc2cnc3c(c2)C(=O)N([C@H](C)CO)C[C@H](C)[C@H](CN(C)S(=O)(=O)c2cccc(F)c2)O3)cc1OC | inactive
48 | Cc1noc(C)c1S(=O)(=O)N(C)C[C@H]1OCCCC[C@@H](C)Oc2ccc(N(C)C)cc2C(=O)N([C@@H](C)CO)C[C@@H]1C | inactive
49 | C[C@@H]1CN([C@H](C)CO)S(=O)(=O)c2ccc(C#Cc3cccc(F)c3)cc2O[C@@H]1CN(C)S(=O)(=O)c1cn(C)cn1 | inactive
50 | C[C@H]1CN([C@@H](C)CO)C(=O)Cc2cc(NC(=O)Nc3ccc(F)cc3)ccc2O[C@H]1CN(C)Cc1ccc(Cl)c(Cl)c1 | active
51 | CSc1ccc2cc(CN(C[C@H]3CCCO3)C(=O)c3ccco3)c(N(C)Cc3csc(C)n3)nc2c1 | inactive
52 | COc1ccc(S(=O)(=O)Nc2ccc3c(c2)C(=O)N([C@H](C)CO)C[C@H](C)[C@@H](CN(C)C(=O)c2ccccc2)OCCCC[C@@H](C)O3)cc1 | inactive
53 | C[C@H]1CN([C@@H](C)CO)C(=O)c2cccc(NC(=O)C3CCCCC3)c2O[C@H]1CN(C)Cc1ccc(C(=O)Nc2ccccc2N)cc1 | active
54 | C[C@@H]1CCCCO[C@H](CN(C)S(=O)(=O)c2cn(C)cn2)[C@@H](C)CN([C@@H](C)CO)C(=O)c2cc(N(C)C)ccc2O1 | inactive
55 | O=C(C[C@H]1C[C@@H]2c3cc(NC(=O)Nc4ccc(C(F)(F)F)cc4)ccc3O[C@@H]2[C@H](CO)O1)NCc1cc(F)ccc1F | inactive
56 | Cc1coc2c1C(=O)C(=O)c1c-2ccc2c1CCCC2(C)C | active
57 | Cc1ccc(S(=O)(=O)N(C)C[C@H]2Oc3ccc(NS(C)(=O)=O)cc3C(=O)N([C@@H](C)CO)C[C@H]2C)cc1 | inactive
58 | CCNC(=O)c1cc2c(c(-c3cccc(-c4cc5ccccc5o4)c3)n1)[C@@H](CCO)N(C(=O)NC(C)C)C2 | inactive
59 | COc1ccc(NC(=O)Nc2ccc3c(c2)C(=O)N([C@H](C)CO)C[C@H](C)[C@@H](CN(C)S(=O)(=O)c2ccc(F)cc2)OCCCC[C@H](C)O3)cc1 | inactive
60 | C[C@@H]1CN([C@H](C)CO)C(=O)c2cccc(NC(=O)Nc3ccc(F)cc3)c2O[C@H]1CN(C)CC1CCCCC1 | inactive
61 | O=C(O)CCCN1C(=O)c2cccc3cccc(c23)C1=O | inactive
62 | C[C@@H]1CN([C@@H](C)CO)C(=O)Cc2cc(NS(=O)(=O)c3ccc(F)cc3)ccc2O[C@H]1CN(C)Cc1ccc(-c2ccccc2)cc1 | inactive
63 | C[C@@H]1CN([C@H](C)CO)C(=O)c2cc(NC(=O)CCC(F)(F)F)ccc2O[C@@H]1CN(C)Cc1ccc(-c2ccccc2)cc1 | inactive

From the antibiotic and cytotoxicity screens of Wong et al. (2023)
